Measured values as given in PubChem BioAssay (EPA / NIEHS).
Active and inactive are the calls of the source. The calls were made as follows: active = hit-call score of the fitted dose curve at least 0.9, where 1 is the maximum; inactive = score below 0.9.

What was measured:
Details in all cases: mRNA level, 48 h; actives raise or lower the signal
[1] = read-out: Insulin Like Growth Factor 1 (IGF1), IGF1 (gene 3479); assay: LTEA_HepaRG_IGF1: Life Technologies and Expression Analysis (LTEA) Assay for Insulin Like Growth Factor 1 (IGF1) using HepaRG (AID 2283506)
In short: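 Differentiated human HepaRG cells were dosed for 48 h in serum-free induction medium with 0.5% DMSO, eight half-log concentrations up to 100 uM, in duplicate. IGF1 mRNA was quantified by qRT-PCR normalized to ACTB, GAPDH, POLR2A; bidirectional fitting versus DMSO.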

[2] = read-out: Intercellular Adhesion Molecule 1 (ICAM1), ICAM1 (gene 3383); assay: LTEA_HepaRG_ICAM1: Life Technologies and Expression Analysis (LTEA) Assay for Intercellular Adhesion Molecule 1 (ICAM1) using HepaRG (AID 2283507)
In short: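 HepaRG, 48 h exposure, 8-pt half-log series from 100 uM, 0.5% DMSO vehicle, duplicates. Readout: TaqMan qRT-PCR mRNA, housekeeping-normalized (ACTB/GAPDH/POLR2A). Bidirectional curve fit vs DMSO baseline.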

[3] = read-out: Insulin-like growth factor-binding protein 1 (IGFBP1), IGFBP1 (gene 3484); assay: LTEA_HepaRG_IGFBP1: Life Technologies and Expression Analysis (LTEA) Assay for Insulin-like growth factor-binding protein 1 (IGFBP1) using HepaRG (AID 2283508)
In short: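 qRT-PCR mRNA read-out (TaqMan, Fluidigm array), normalised to three housekeeping genes; HepaRG cells, 48 h exposure, 8-pt half-log series from 100 uM, 0.5% DMSO vehicle; bidirectional curve fit vs DMSO baseline.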

[4] = read-out: Interleukin 6 (IL6), IL6 (gene 3569); assay: LTEA_HepaRG_IL6: Life Technologies and Expression Analysis (LTEA) Assay for Interleukin 6 (IL6) using HepaRG (AID 2283509)
In short: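 HepaRG cells exposed in duplicate for 48 h to eight half-log concentrations, top 100 uM, in 0.5% DMSO serum-free induction medium. mRNA measured by qRT-PCR, normalized to ACTB, GAPDH and POLR2A. Bidirectional fit versus DMSO.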

[5] = read-out: Interleukin 6 Receptor (IL6R), IL6R (gene 3570); assay: LTEA_HepaRG_IL6R: Life Technologies and Expression Analysis (LTEA) Assay for Interleukin 6 Receptor (IL6R) using HepaRG (AID 2283510)
In short: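 Differentiated human HepaRG cells, plated 48 h then switched to serum-free induction medium, were dosed in duplicate for 48 h at eight half-log concentrations up to 100 uM in 0.5% DMSO. IL6R mRNA quantified by qRT-PCR, normalized to ACTB/GAPDH/POLR2A; bidirectional fit versus DMSO.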

[6] = read-out: Potassium channel subfamily K member 1 (KCNK1), KCNK1 (gene 3775); assay: LTEA_HepaRG_KCNK1: Life Technologies and Expression Analysis (LTEA) Assay for Potassium channel subfamily K member 1 (KCNK1) using HepaRG (AID 2283511)
In short: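 Differentiated HepaRG cells, 48 h exposure in serum-free induction medium with 0.5% DMSO; 8 concentrations, half-log from 100 uM, duplicate. KCNK1 mRNA by qRT-PCR, normalized to ACTB, GAPDH, POLR2A; bidirectional fit vs DMSO.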

[7] = read-out: JUN Transcription Factor, JUN (gene 3725); assay: LTEA_HepaRG_JUN: Life Technologies and Expression Analysis (LTEA) Assay for JUN Transcription Factor using HepaRG (AID 2283513)
In short: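 Differentiated HepaRG cells were exposed to chemicals for 48 h in serum-free induction medium, 8 concentrations from 100 uM in half-log steps, 0.5% DMSO vehicle, in duplicate. JUN mRNA was quantified by TaqMan qRT-PCR, normalized to ACTB, GAPDH, POLR2A.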

[8] = read-out: Lipase C (LIPC), LIPC (gene 3990); assay: LTEA_HepaRG_LIPC: Life Technologies and Expression Analysis (LTEA) Assay for Lipase C (LIPC) using HepaRG (AID 2283514)
In short: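 HepaRG cells, 48 h after plating, treated in duplicate for 48 h in serum-free induction medium over 8 half-log concentrations from 100 uM, 0.5% DMSO. LIPC mRNA by TaqMan qRT-PCR normalized to ACTB/GAPDH/POLR2A; bidirectional fit versus DMSO.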

[9] = read-out: Lipoprotein lipase (LPL), LPL (gene 4023); assay: LTEA_HepaRG_LPL: Life Technologies and Expression Analysis (LTEA) Assay for Lipoprotein lipase (LPL) using HepaRG (AID 2283515)
In short: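 Differentiated HepaRG cells, plated 48 h, then exposed 48 h in serum-free induction medium to 8 concentrations (top 100 uM, half-log steps) in 0.5% DMSO, duplicate. LPL mRNA measured by qRT-PCR, normalized to ACTB, GAPDH and POLR2A.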

[10] = read-out: MicroRNA 122 (MIR122), gene 406906; assay: LTEA_HepaRG_MIR122: Life Technologies and Expression Analysis (LTEA) Assay for MicroRNA 122 (MIR122) using HepaRG (AID 2283516); also: the transcript read is the microRNA miR-122
In short: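 Differentiated human HepaRG cells were exposed 48 h in serum-free induction medium to eight half-log concentrations (top 100 uM, 0.5% DMSO). Transcript level was measured by TaqMan qRT-PCR, normalized to ACTB, GAPDH and POLR2A, and fitted bidirectionally versus DMSO.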

[11] = read-out: matrix metalloproteinase-10 (MMP10), MMP10 (gene 4319); assay: LTEA_HepaRG_MMP10: Life Technologies and Expression Analysis (LTEA) Assay for matrix metalloproteinase-10 (MMP10) using HepaRG (AID 2283517)
In short: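 Differentiated HepaRG cells in serum-free induction medium exposed 48 h in duplicate to 8-point half-log series up to 100 uM in 0.5% DMSO. mRNA quantified by qRT-PCR, normalised to ACTB, GAPDH, POLR2A; bidirectional fit versus DMSO.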

[12] = read-out: matrix metalloproteinase-3 (MMP3), MMP3 (gene 4314); assay: LTEA_HepaRG_MMP3: Life Technologies and Expression Analysis (LTEA) Assay for matrix metalloproteinase-3 (MMP3) using HepaRG (AID 2283519)
In short: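 HepaRG cells (~100,000/well) in serum-free induction medium were dosed in duplicate for 48 h with an 8-point half-log series from 100 uM, 0.5% DMSO. MMP3 mRNA was quantified by Fluidigm TaqMan qRT-PCR, normalized to three housekeeping genes.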

[13] = read-out: Paternally Expressed 10 (PEG10), PEG10 (gene 23089); assay: LTEA_HepaRG_PEG10: Life Technologies and Expression Analysis (LTEA) Assay for Paternally Expressed 10 (PEG10) using HepaRG (AID 2283520)
In short: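 Differentiated HepaRG cells, plated 48 h then switched to serum-free induction medium, were exposed in duplicate for 48 h to eight half-log concentrations topping at 100 uM in 0.5% DMSO. PEG10 mRNA was quantified by TaqMan qRT-PCR, normalised to ACTB, GAPDH and POLR2A.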

[14] = read-out: Nuclear factor NF-kappa-B p105 subunit (Homo sapiens) (UniProt P19838); assay: LTEA_HepaRG_NFKB1: Life Technologies and Expression Analysis (LTEA) Assay for Nuclear Factor Kappa B Subunit 1 (NFKB1) using HepaRG (AID 2283521);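 also: TaqMan qRT-PCR transcript normalised to ACTB GAPDH and POLR2A housekeeping genes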
In short: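 HepaRG, 48 h exposure; 8-pt half-log series from 100 uM in 0.5% DMSO; duplicates. Readout: NFKB1 mRNA by qRT-PCR (Fluidigm arrays), housekeeping-normalized. Gain/loss fit vs DMSO baseline.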

[15] = read-out: Phosphatase and tensin (PTEN), PTEN (gene 5728); assay: LTEA_HepaRG_PTEN: Life Technologies and Expression Analysis (LTEA) Assay for Phosphatase and tensin (PTEN) using HepaRG (AID 2283523)
In short: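 HepaRG cells, 48 h after plating, exposed in duplicate for 48 h in serum-free induction medium to 8 half-log concentrations up to 100 uM (0.5% DMSO). PTEN mRNA by qRT-PCR, normalized to ACTB, GAPDH, POLR2A; bidirectional fit versus DMSO.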

[16] = read-out: solute carrier (SLC22A1), SLC22A1 (gene 6580); assay: LTEA_HepaRG_SLC22A1: Life Technologies and Expression Analysis (LTEA) Assay for solute carrier (SLC22A1) using HepaRG (AID 2283524)
In short: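 Differentiated human HepaRG cells in serum-free induction medium, exposed 48 h in duplicate to 8-point half-log series from 100 µM top in 0.5% DMSO. SLC22A1 mRNA by TaqMan qRT-PCR normalized to ACTB, GAPDH, POLR2A; bidirectional fit versus DMSO.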

[17] = read-out: Pyruvate Dehydrogenase Kinase 4 (PDK4), PDK4 (gene 5166); assay: LTEA_HepaRG_PDK4: Life Technologies and Expression Analysis (LTEA) Assay for Pyruvate Dehydrogenase Kinase 4 (PDK4) using HepaRG (AID 2283525)
In short: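 HepaRG cells plated 48 h, then switched to serum-free induction medium and exposed in duplicate for 48 h to 8 half-log concentrations from 100 uM in 0.5% DMSO. PDK4 mRNA measured by qRT-PCR, normalized to ACTB, GAPDH and POLR2A; bidirectional fit versus DMSO.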

[18] = read-out: Keratin 19 (KRT19), KRT19 (gene 3880); assay: LTEA_HepaRG_KRT19: Life Technologies and Expression Analysis (LTEA) Assay for Keratin 19 (KRT19) using HepaRG (AID 2283512)
In short: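 HepaRG, 48 h chemical exposure, 8-pt half-log CRC from 100 uM, 0.5% DMSO vehicle, duplicates. Readout: TaqMan qRT-PCR of KRT19 mRNA, housekeeping-normalized (ACTB/GAPDH/POLR2A). Bidirectional fit vs DMSO baseline.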

MYC, MYC (gene 4609) = assay: LTEA_HepaRG_MYC: Life Technologies and Expression Analysis (LTEA) Assay for MYC using HepaRG (AID 2283518)
In short: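 qRT-PCR read-out of MYC transcript (Fluidigm TaqMan, housekeeping-normalized) after 48 h chemical exposure of HepaRG cells; eight concentrations, top 100 uM, half-log steps. Bidirectional curve fitting against 0.5% DMSO vehicle baseline.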

[19] = read-out: Protein phosphatase 2A (PPP2R4), PTPA (gene 5524); assay: LTEA_HepaRG_PPP2R4: Life Technologies and Expression Analysis (LTEA) Assay for Protein phosphatase 2A (PPP2R4) using HepaRG (AID 2283522)
In short: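 Differentiated HepaRG cells in serum-free induction medium were exposed in duplicate for 48 h to eight concentrations, top 100 uM with half-log dilutions, in 0.5% DMSO. PPP2R4 mRNA was quantified by TaqMan qRT-PCR, normalized to ACTB, GAPDH and POLR2A.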

Measured: AC50

Sequence of Nuclear factor NF-kappa-B p105 subunit (Homo sapiens) (P19838 whole entry, looked up): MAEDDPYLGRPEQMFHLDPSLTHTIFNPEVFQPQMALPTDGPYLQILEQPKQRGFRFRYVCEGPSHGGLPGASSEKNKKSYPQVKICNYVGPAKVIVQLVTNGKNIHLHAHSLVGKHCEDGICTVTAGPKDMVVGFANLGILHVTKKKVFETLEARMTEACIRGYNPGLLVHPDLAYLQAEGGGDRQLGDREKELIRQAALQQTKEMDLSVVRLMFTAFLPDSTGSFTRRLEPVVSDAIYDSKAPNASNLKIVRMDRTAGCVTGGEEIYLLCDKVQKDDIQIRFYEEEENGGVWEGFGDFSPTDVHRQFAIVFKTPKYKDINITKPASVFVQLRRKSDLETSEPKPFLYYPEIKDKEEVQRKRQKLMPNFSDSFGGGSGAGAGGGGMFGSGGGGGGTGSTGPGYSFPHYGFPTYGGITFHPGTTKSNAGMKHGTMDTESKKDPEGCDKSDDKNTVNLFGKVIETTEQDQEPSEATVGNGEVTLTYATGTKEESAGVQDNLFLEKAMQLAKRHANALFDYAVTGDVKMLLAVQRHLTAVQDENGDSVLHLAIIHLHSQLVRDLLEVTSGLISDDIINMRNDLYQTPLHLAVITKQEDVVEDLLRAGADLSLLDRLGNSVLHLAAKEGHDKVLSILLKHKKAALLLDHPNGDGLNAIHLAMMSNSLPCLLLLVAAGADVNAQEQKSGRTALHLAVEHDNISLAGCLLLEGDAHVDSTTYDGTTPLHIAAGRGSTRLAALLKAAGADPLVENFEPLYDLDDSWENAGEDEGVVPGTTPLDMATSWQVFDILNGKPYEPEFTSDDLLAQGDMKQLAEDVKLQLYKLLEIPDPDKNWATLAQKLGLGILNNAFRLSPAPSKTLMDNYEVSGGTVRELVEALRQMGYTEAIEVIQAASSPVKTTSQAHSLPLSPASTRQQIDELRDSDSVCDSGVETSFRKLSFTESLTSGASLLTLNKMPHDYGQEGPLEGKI

COP(=S)(OC)SCN1C(=O)c2ccccc2C1=O
not listed: [18] | MYC, MYC (gene 4609) | [19]
inactive: all other assays above

O=[N+]([O-])c1ccc(Oc2ccc(Cl)cc2Cl)cc1
active: [1] 50 µM | [3] 50 µM | [18] 41.1 µM | [13] 50 µM | [17] 11.3 µM
not listed: [11] | MYC, MYC (gene 4609) | [19]
inactive: all other assays above

CCCCOC(=O)c1ccccc1C(=O)OCc1ccccc1
not listed: [3] | [19]
inactive: all other assays above

CCCCCCCCn1sccc1=O
active: [5] 99.3 µM | [8] 80.9 µM | [10] 82.3 µM | [13] 52 µM | [16] 78.4 µM | [17] 34.4 µM
not listed: [11] | MYC, MYC (gene 4609) | [19]
inactive: all other assays above

O=Cc1ccco1
not listed: [3] | MYC, MYC (gene 4609)
inactive: all other assays above

O=C(Oc1ccc(Br)cc1)N1CCN2CCC1CC2
active: [9] 74.4 µM
not listed: [3] | [11] | MYC, MYC (gene 4609)
inactive: all other assays above

CC(O)CCO (stereo not drawn)
not listed: [3] | [11] | [19]
inactive: all other assays above

O=C1CCCO1
active: [9] 50 µM | [12] 83.1 µM | [15] 82.9 µM
not listed: [3] | [11] | [14]
inactive: all other assays above
